{
  "source": "PubChem BioAssay",
  "key": {"[1]": {"experiment": "growth inhibition of DIPG glioma cells, dose response, cell-based, SU-DIPG-XIII, MIPE5.0, CellTiter-Glo, qHTS (AID 1347064; cut-off not given, nearly all actives have AC50 up to about 23 µM;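 as to AC50: cells exposed to compound for 48 hours before the viability read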)", "settings": "SU-DIPG-XIII viability, CellTiter-Glo ATP luminescence"}, "[2]": {"experiment": "viability loss in pontine glioma line – cell-based, SU-DIPG-XXV, MIPE5.0, CellTiter-Glo, qHTS, dose response (AID 1347065; cut-off not given, nearly all actives have AC50 up to about 26 µM;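 also: cells exposed to compound for 48 hours before ATP readout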)", "settings": "CellTiter-Glo ATP luminescence"}, "[3]": {"test_system": "Neuropilin-2 / VEGF-C interaction (human)", "experiment": "inhibitors of NRP2–VEGF-C binding, biochemical, microplate binding format, z-score (AID 743281; call rule not given here)", "settings": "microplate NRP2/VEGF-C binding assay; stronger effect = lower value"}, "[4]": {"test_system": "Aerobactin synthetase IucA (Klebsiella pneumoniae)", "experiment": "IucA aerobactin synthetase inhibitors, biochemical, Tocris library, absorbance (AID 1345561; call rule not given here;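 also: 100% = enzyme without compound and 0% = no enzyme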)", "settings": "purified IucA enzyme assay, absorbance (OD) read-out; stronger effect = lower value;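 tested at 8 µM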"}, "[5]": {"experiment": "inhibitors of Cryptococcus chitosan production, flow cytometry, Cibacron Brilliant Red staining (AID 1347148; call rule not given here;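 also: compound exposure lasted three days at 37 degrees C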)", "settings": "Cryptococcus neoformans chitosan, stronger effect = lower value; at 99.1 µM unless noted"}, "[6]": {"experiment": "protection against mutant huntingtin cytotoxicity, PC12 cells, LDH release (AID 1610)", "settings": "PC12 mutant huntingtin toxicity, final LDH at 4 uM, stronger effect = lower value"}, "[7]": {"experiment": "modifiers of HSF1 nuclear foci, imaging, Selleck Cancer Library (AID 1347162; in the data active = plate-normalised HSF1 focus index below about 0.46)", "settings": "human cells, at 10 µM; SSMD: measured here: HSF1 foci SSMD mean; cell count: measured here: cell number; plate-normalised HSF1 focus index: stronger effect = lower value"}, "[8]": {"experiment": "liver-stage malaria parasite growth inhibition, primary screen, cell-based, HepG2, luciferase luminescence, HepG2 viability (AID 624349; in the data active = parasite load remaining mostly below about 12%, no sharp cut-off; inactive = mostly above about 10%;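 also: 100% = mean of DMSO negative control wells on the same plate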)", "settings": "P. berghei liver stage in HepG2, luciferase luminescence, concentration not given here; parasite load remaining: stronger effect = lower value; viability: measured here: HepG2 viability without parasites"}, "[9]": {"experiment": "LFS_MB_1R medulloblastoma cell growth inhibition, synergistic combos for chromothripsis tumors, cisplatin or BGB combos (AID 1671452);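 also: cells exposed for 96 hours before readout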", "settings": "LFS_MB_1R medulloblastoma cells, stronger effect = higher value"}, "[10]": {"experiment": "CRL2098 osteosarcoma cell growth inhibition, synergistic combos for chromothripsis tumors, BGB or cisplatin IC20 combos (AID 1671454);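 also: cells exposed for 96 h before readout; 0% = vehicle DMSO and 100% = killing by high DMSO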", "settings": "CRL2098 osteosarcoma cells, drug combinations, stronger effect = higher value"}, "[11]": {"experiment": "HD-MB03 medulloblastoma cell growth inhibition, synergistic combos for chromothripsis tumors, BGB or cisplatin IC20 combos (AID 1671455; in the data active = inhibition above about 83%;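 also: 0% = vehicle DMSO and 100% = high DMSO as cytotoxic control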)", "settings": "HD-MB03 medulloblastoma cells, stronger effect = higher value"}, "[12]": {"experiment": "UWB1.289 ovarian carcinoma cell growth inhibition, synergistic combos for chromothripsis tumors, BGB or cisplatin combos (AID 1671456);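 also: cells exposed to compound for four days; 0% = vehicle DMSO and 100% = killing by high DMSO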", "settings": "UWB1.289 ovarian carcinoma cells, stronger effect = higher value"}, "[13]": {"experiment": "LFS_MB_2R medulloblastoma cell growth inhibition, synergistic combos for chromothripsis tumors, cisplatin combos (AID 1671457);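 also: cells exposed to compound for four days before readout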", "settings": "LFS_MB_2R medulloblastoma cells, stronger effect = higher value"}, "[14]": {"experiment": "UWB1.289_BRCA1 ovarian cancer growth, cell-based, BGB or cisplatin combinations (AID 1671459)", "settings": "UWB1.289 BRCA1 ovarian carcinoma, drug combinations, stronger effect = higher value"}, "[15]": {"experiment": "human astrocyte viability loss, single and combined drugs, cytotoxicity control for chromothriptic childhood tumor combination screen, cell-based, BGB or cisplatin IC20 combos (AID 1671460);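 also: cells exposed to compounds for 96 hours before viability readout; 0% = vehicle and 100% = killing control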", "settings": "Human astrocytes, drug combinations, stronger effect = higher value"}, "[16]": {"settings": "measured here: combination with cisplatin, at 0.5 µM"}, "[17]": {"settings": "measured here: combination with cisplatin, at 5 µM"}},
  "note": "Several values for one entry are separate records, joined by “and”; a condition that tells them apart may be missing. Equal entries are not always repeated. Records with an inconclusive call do not appear. Activity calls are given as the source filed them. Rule as the data show it, unless noted: active = inhibition above about 80%; inactive = the rest.",
  "data": [
    {"smiles": "NS(=O)(=O)c1cc2c(cc1Cl)NCNS2(=O)=O", "values": [
      {"measurement": "outcome", "setting": "[1]", "value": "inactive"},
      {"measurement": "outcome", "setting": "[2]", "value": "inactive"}
    ]},
    {"smiles": "COCCOC(=O)C1=C(C)NC(C)=C(C(=O)OC(C)C)C1c1cccc([N+](=O)[O-])c1", "note": "(stereo unspecified)", "values": [
      {"measurement": "z-score", "setting": "[3]", "value": "-0.18 (inactive)"},
      {"measurement": "remaining activity", "setting": "[4]", "value": "102% (inactive)"},
      {"measurement": "fold fluorescence", "setting": "[5]", "value": "6.04 [at 119.5 µM] (inactive)"}
    ]},
    {"smiles": "COc1ccc(Cl)cc1C(=O)NCCc1ccc(S(=O)(=O)NC(=O)NC2CCCCC2)cc1", "values": [
      {"measurement": "remaining activity", "setting": "[4]", "value": "104% (inactive)"},
      {"measurement": "fold fluorescence", "setting": "[5]", "value": "3.32 [at 101.2 µM] (inactive)"}
    ]},
    {"smiles": "CC(C)C(=O)Nc1ccc([N+](=O)[O-])c(C(F)(F)F)c1", "values": [
      {"measurement": "normalised LDH release", "setting": "[6]", "value": 0.739},
      {"measurement": "outcome", "setting": "[1]", "value": "inactive"},
      {"measurement": "SSMD", "setting": "[7]", "value": 1.17},
      {"measurement": "cell count", "setting": "[7]", "value": 6660},
      {"measurement": "plate-normalised HSF1 focus index", "setting": "[7]", "value": "1.06 (inactive)"}
    ]},
    {"smiles": "CN=C(NC#N)NCCSCc1nc[nH]c1C", "values": [
      {"measurement": "remaining activity", "setting": "[4]", "value": "118% (inactive)"}
    ]},
    {"smiles": "CCCCNc1cc(C(=O)O)cc(S(N)(=O)=O)c1Oc1ccccc1", "values": [
      {"measurement": "outcome", "setting": "[1]", "value": "inactive"},
      {"measurement": "outcome", "setting": "[2]", "value": "inactive"},
      {"measurement": "fold fluorescence", "setting": "[5]", "value": "4.08 [at 137.2 µM] (inactive)"}
    ]},
    {"smiles": "NCCc1ccc(O)c(O)c1", "values": [
      {"measurement": "parasite load remaining", "setting": "[8]", "value": "36.4% (inactive) and 34.7% (inactive) and 21% (inactive)"},
      {"measurement": "viability", "setting": "[8]", "value": "120% and 74.1% and 206%"}
    ]},
    {"smiles": "CC(=O)CC(c1ccccc1)c1c(O)c2ccccc2oc1=O", "note": "(stereo unspecified)", "values": [
      {"measurement": "parasite load remaining", "setting": "[8]", "value": "43.1% (inactive) and 79.3% (inactive) and 42.7% (inactive)"},
      {"measurement": "viability", "setting": "[8]", "value": "95.3% and 65.5% and 98.1%"},
      {"measurement": "outcome", "setting": "[2]", "value": "inactive"}
    ]},
    {"smiles": "CCOC(=O)C1=C(C)NC(C)=C(C(=O)OC)C1c1cccc([N+](=O)[O-])c1", "note": "(stereo unspecified)", "values": [
      {"measurement": "z-score", "setting": "[3]", "value": "0.0382 (inactive)"},
      {"measurement": "remaining activity", "setting": "[4]", "value": "111% (inactive)"},
      {"measurement": "fold fluorescence", "setting": "[5]", "value": "5.19 [at 138.7 µM] (inactive)"}
    ]},
    {"smiles": "COc1c(N2CCNC(C)C2)c(F)cc2c(=O)c(C(=O)O)cn(C3CC3)c12", "note": "(stereo unspecified)", "values": [
      {"measurement": "outcome", "setting": "[2]", "value": "inactive"},
      {"measurement": "inhibition", "setting": "[9]; at 0.5 µM", "value": "-13.4% (inactive) and -12.7% (inactive)"},
      {"measurement": "inhibition", "setting": "[9]; measured here: combination with BGB IC40, at 0.05 µM", "value": "-24.8% and -10.4%"},
      {"measurement": "inhibition", "setting": "[9]; [16]", "value": "-39.4% and -1.15%"},
      {"measurement": "inhibition", "setting": "[9]; [17]", "value": "-37.1% and -28.2%"},
      {"measurement": "inhibition", "setting": "[10]; at 0.5 µM", "value": "-43.6% (inactive) and -34.5% (inactive)"},
      {"measurement": "inhibition", "setting": "[10]; measured here: combination with BGB at IC20, at 0.5 µM", "value": "-42.5% and -87.3%"},
      {"measurement": "inhibition", "setting": "[10]; measured here: combination with cisplatin at IC20, at 0.5 µM", "value": "-71.8% and 0.194%"},
      {"measurement": "inhibition", "setting": "[11]; at 0.5 µM", "value": "-13.9% (inactive) and 3.18% (inactive)"},
      {"measurement": "inhibition", "setting": "[11]; measured here: combo with BGB at IC20, at 0.5 µM", "value": "-14.1% and 5.19%"},
      {"measurement": "inhibition", "setting": "[11]; measured here: combo with cisplatin at IC20, at 0.5 µM", "value": "-19.6% and 0.97%"},
      {"measurement": "inhibition", "setting": "[12]; at 0.5 µM", "value": "-2.27% (inactive) and 6.63% (inactive)"},
      {"measurement": "inhibition", "setting": "[12]; measured here: inhibition with BGB combination, at 0.05 µM", "value": "-7.46% and -0.326%"},
      {"measurement": "inhibition", "setting": "[12]; measured here: inhibition with cisplatin combination, at 0.05 µM", "value": "-30.7% and -0.886%"},
      {"measurement": "inhibition", "setting": "[13]; at 0.5 µM", "value": "-11.1% (inactive) and 6.57% (inactive)"},
      {"measurement": "inhibition", "setting": "[13]; [16]", "value": "-12.5% and 9.12%"},
      {"measurement": "inhibition", "setting": "[13]; [17]", "value": "-5.47% and -26.4%"},
      {"measurement": "inhibition", "setting": "[14]; BGB combination, concentration series, at 5 µM", "value": "-10.3% and 3.45%"},
      {"measurement": "inhibition", "setting": "[14]; at 0.5 µM", "value": "-4.22% (inactive) and 5.59% (inactive)"},
      {"measurement": "inhibition", "setting": "[14]; cisplatin combination, concentration series, at 5 µM", "value": "-1.48% and 7.21%"},
      {"measurement": "inhibition", "setting": "[15]; at 0.5 µM", "value": "-3.01% (inactive) and 1.57% (inactive)"},
      {"measurement": "inhibition", "setting": "[15]; measured here: combo with BGB IC20, at 0.5 µM", "value": "-5.37% and 4.53%"},
      {"measurement": "inhibition", "setting": "[15]; measured here: combo with cisplatin IC20, at 0.5 µM", "value": "-9.08% and 0.874%"}
    ]},
    {"smiles": "Oc1c(Cl)cc(Cl)c2cccnc12", "values": [
      {"measurement": "parasite load remaining", "setting": "[8]", "value": "-2.47% (inactive) and 0.685% (inactive)"},
      {"measurement": "viability", "setting": "[8]", "value": "56.8% and 69.6%"},
      {"measurement": "AC50", "setting": "[1]", "value": "11.8 µM (active)"},
      {"measurement": "AC50", "setting": "[2]", "value": "26.3 µM (active)"}
    ]}
  ]
}
